VDR inh – inhibitors of human vitamin D receptor. AID 504847. 400,000 compounds, 0.93% hits. VDR-SRC2-3 peptide fluorescence polarization, 2 h. P11473. Potency, µM, actives largely listed as inhibitors
Target sequence (P11473 whole entry, looked up): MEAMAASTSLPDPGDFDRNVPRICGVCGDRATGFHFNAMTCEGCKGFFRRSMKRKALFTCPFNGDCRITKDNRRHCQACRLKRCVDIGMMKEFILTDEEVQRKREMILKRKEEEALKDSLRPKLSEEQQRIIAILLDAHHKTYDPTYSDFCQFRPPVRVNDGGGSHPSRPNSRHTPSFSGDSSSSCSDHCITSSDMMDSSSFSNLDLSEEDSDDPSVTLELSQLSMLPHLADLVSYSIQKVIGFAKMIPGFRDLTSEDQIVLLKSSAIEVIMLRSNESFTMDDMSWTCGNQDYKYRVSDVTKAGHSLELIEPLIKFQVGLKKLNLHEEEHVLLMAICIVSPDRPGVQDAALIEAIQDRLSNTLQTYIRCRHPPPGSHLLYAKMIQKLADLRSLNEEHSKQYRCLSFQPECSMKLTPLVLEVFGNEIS
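FP read-out; VDR + SRC2-3 coactivator peptide; 23 nl compound by pintool; 2 h RT incubation; reagents held at 4 deg C, protected from light.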
HP1b chromo inh – inhibitors of HP1-beta chromodomain binding to methylated histone tails | P83916 | AlphaScreen HP1-beta / biotin-H3K9me3 peptide binding | Potency, µM (doses to about 114 µM), hits mostly inhibitors | 390,000 compounds, 0.56% hits | AID 540317; note: nearly all actives have a fitted effect of over 70% in size
Target sequence (P83916 whole entry, looked up): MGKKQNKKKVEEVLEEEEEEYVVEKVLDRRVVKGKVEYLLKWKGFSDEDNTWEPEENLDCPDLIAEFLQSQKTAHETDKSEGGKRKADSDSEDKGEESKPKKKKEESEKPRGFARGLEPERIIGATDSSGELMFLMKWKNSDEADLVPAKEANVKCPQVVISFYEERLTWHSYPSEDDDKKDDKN
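Compound inhibition of the preformed complex between 50 nM HP1-beta and 50 nM biotinylated H3K9me3 peptide was read by AlphaScreen. Buffer was PBS pH 7.4 with 0.01% Tween-20. Incubations ran 30 min at room temperature, with 10 ug/mL donor/acceptor beads.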
PLK1 PBD inh – inhibitors of human PLK1 polo-box domain binding; AID 720504; Potency, µM, actives largely listed as inhibitors; 360,000 compounds, 2.8% hits; P53350; Plk1 PBD binding of FITC phosphopeptide, fluorescence polarization; note: series mostly up to about 57 µM; nearly all actives have a fitted effect of over 65% in size
JMJD2A Tudor – JMJD2A Tudor domain (human) inhibition | 390,000 compounds, 4.4% hits | Potency, µM (series often up to 114 µM), actives largely listed as inhibitors | O75164 | AlphaScreen JMJD2A-Tudor / H3K4me3 peptide binding; note: nearly all actives have a fitted effect of over 50% in size
G9a inh – G9a (human) methyltransferase inhibition; G9a H3K9 monomethylation, AlphaScreen, 2 h; Potency, µM (titrated, usually from 102 µM), actives largely listed as inhibitors; 350,000 compounds, 8.8% hits; note: nearly all actives have a fitted effect of over 75% in size
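G9a (20 nM) was preincubated 15 min with compound, then reacted 2 h at room temperature with 500 nM biotin-H3K9 peptide and 20 µM SAM. Monomethyl-H3K9 detected by AlphaScreen using anti-H3K9me1 antibody.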
BAZ2B inh – inhibitors of human BAZ2B bromodomain. Q9UIF8. AlphaScreen BAZ2B-H3K14Ac peptide displacement. Potency, µM (titrated, usually from 114 µM), hits mostly inhibitors. 360,000 compounds, 4.4% hits. AID 504333; note: nearly all actives have a fitted effect of over 60% in size
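Multi-concentration screen (max 110 uM) measuring displacement of acetylated histone H3 peptide from BAZ2B by AlphaScreen, using 50 nM protein, 50 nM peptide and 10 ug/mL streptavidin donor plus Ni-chelate acceptor beads.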
TbPYK confirm – confirmation of Trypanosoma brucei pyruvate kinase inhibitors; shares compounds with PLK1 PBD inh; recombinant TbPYK, Kinase-Glo ATP luminescence; Potency, µM (top dose mostly 76.9 µM), usual class: inhibitors; 890 compounds, 67% hits; AID 720569; note: nearly all actives have a fitted effect of over 70% in size
TbPYK ADP-Glo – orthogonal confirmation of Trypanosoma brucei pyruvate kinase inhibitors. AID 720584. recombinant TbPYK, ADP-Glo luminescence, 60 min. Potency, µM (titrated, usually from 76.9 µM), usual class: inhibitors. 890 compounds, 62% hits. shares compounds with PLK1 PBD inh; note: nearly all actives have a fitted effect of over 75% in size
Of the large screens only hits and unclear results are named; the others gave an inactive call (follow-up assays come after a bar, where shown). An excerpt weighted towards active compounds, which were near 11% of everything screened. Calls come from the whole dose curve; as a rule, active = well fitted curve in the direction sought with a large enough effect; inconclusive = small, poorly fitted or top-dose-only effect, or another doubt; inactive = no such curve, though single readings can be large; an effect the other way counts as inactive or inconclusive.

N#C/C(=C/c1ccc(N2CCCCCC2)o1)c1ccc(Cl)cc1	VDR inh 22µM, JMJD2A Tudor 40µM, G9a inh 7.9µM, BAZ2B inh 45µM | TbPYK confirm inconclusive | TbPYK ADP-Glo 35µM
NNC(=O)c1cc(-c2ccccc2)sc1N	JMJD2A Tudor inconclusive, G9a inh inconclusive, BAZ2B inh inconclusive
C(=N\N=C\c1ccncc1)/c1ccncc1	none
Cc1ccc(NC(=O)CN(C)C(=O)CNC(=O)c2sc3ccccc3c2Cl)cc1	none
CCCNS(=O)(=O)c1cccc(C(=O)NC2CCCc3ccccc32)c1 (stereo not drawn)	none
Cc1ccc(CN(C)C(=O)c2ccccc2Oc2ccccc2)o1	VDR inh inconclusive, JMJD2A Tudor inconclusive, G9a inh inconclusive | TbPYK confirm 20µM | TbPYK ADP-Glo 25µM
COc1cc(N2C(=O)C=CC2=O)ccc1N1C(=O)C=CC1=O	VDR inh inconclusive, HP1b chromo inh inconclusive, PLK1 PBD inh 2.4µM, JMJD2A Tudor 4.5µM (no result: G9a inh, BAZ2B inh) | TbPYK confirm 1.1µM | TbPYK ADP-Glo 1.8µM
CCOCCCn1c(SCC(=O)Nc2ccccc2)nc2ccccc2c1=O	none (no result: G9a inh)
O=C(/C=C/NNC(=O)c1ccc(Cl)cc1)c1ccccc1	VDR inh inconclusive, JMJD2A Tudor inconclusive, G9a inh inconclusive, BAZ2B inh inconclusive
Cc1nonc1C(=O)N/N=C/c1ccc(O)cc1O	none (no result: G9a inh) | TbPYK confirm 28µM | TbPYK ADP-Glo inactive
O=C(CN1CCN(c2cccc(C(F)(F)F)c2)CC1)NCc1ccccc1	none (no result: G9a inh)
COCCn1c(=S)[nH]c2sc3c(c2c1=O)CCCC3	G9a inh 7.9µM | TbPYK confirm 10µM | TbPYK ADP-Glo 10µM
CC1=C(C(=O)N2CCCCCC2)CC(CC(=O)NCCc2ccccn2)C(=O)N1Cc1ccc(C(C)(C)C)cc1 (stereo not drawn)	none (no result: VDR inh, HP1b chromo inh, JMJD2A Tudor, G9a inh, BAZ2B inh)
COc1cc(C(=O)NCC(=O)N/N=C(\C)Cc2ccccc2)cc(OC)c1OC	none
Cc1ccc(C(=S)N2CCN(Cc3ccccc3)CC2)cc1	VDR inh inconclusive, PLK1 PBD inh 8.4µM, G9a inh inconclusive, BAZ2B inh inconclusive | TbPYK confirm 8.9µM | TbPYK ADP-Glo 13µM
CC(=O)NC1=NC(=O)/C(=C/c2cn(C(C)=O)nc2-c2ccccc2)S1	VDR inh inconclusive, HP1b chromo inh inconclusive, PLK1 PBD inh 9.5µM, JMJD2A Tudor 22µM, G9a inh 8.9µM | TbPYK confirm inconclusive | TbPYK ADP-Glo inconclusive
CCOC(=O)CSc1nnc(Cc2ccc(OC)cc2)n1-c1ccccc1	JMJD2A Tudor 45µM, G9a inh 7.9µM | TbPYK confirm 3.2µM | TbPYK ADP-Glo 5µM
O=C1c2ccccc2C(=O)N1CCc1c[nH]c2ccc(O)cc12	G9a inh inconclusive
Cc1ccc(-c2nc(C)sc2CC(=O)Nc2cccc(C)c2C)cc1	none
Cc1ccc(-c2nc(N)s[n+]2-c2ccccc2)cc1	HP1b chromo inh inconclusive, PLK1 PBD inh 3.8µM, JMJD2A Tudor 28µM, G9a inh 5µM | TbPYK confirm 2.2µM | TbPYK ADP-Glo 6.3µM
COc1ccc(-c2noc(CCC(=O)Nc3nc4ccccc4s3)n2)cc1	none
N#Cc1cc2c(nc1SCc1cccnc1)CCCC2	PLK1 PBD inh 27µM, JMJD2A Tudor inconclusive, G9a inh inconclusive | TbPYK confirm 4µM | TbPYK ADP-Glo 6.3µM
COc1ccc(NC(=S)N(CCCN2CCN(C)CC2)Cc2cccs2)cc1	none
Cc1cc(C)c(C#N)c(SC2CCCCC2=O)n1 (stereo not drawn)	G9a inh inconclusive | TbPYK confirm 14µM | TbPYK ADP-Glo 18µM
CC1CCN(C(=S)NC(=O)c2cccs2)CC1	G9a inh 45µM | TbPYK confirm inconclusive | TbPYK ADP-Glo 14µM
Cc1ccc(/C=C2\CCC3=C2OC(N)=C(C#N)C3c2ccc(C)cc2)cc1 (stereo not drawn)	VDR inh inconclusive, G9a inh inconclusive
Cc1cccc(NC(=O)CN2C(=O)N/C(=C/c3ccc(C)o3)C2=O)c1	VDR inh inconclusive, JMJD2A Tudor 79µM, G9a inh 35µM | TbPYK confirm inconclusive | TbPYK ADP-Glo 35µM
Cc1ccc(CCNC(=O)C2CCCN(C(=O)c3cc4sccc4n3C)C2)cc1 (stereo not drawn)	none | TbPYK confirm 2.5µM | TbPYK ADP-Glo 10µM
Cc1cccc(N2CCN(C(=O)c3ccc4c(c3)CCN4S(C)(=O)=O)CC2)c1C	BAZ2B inh inconclusive (no result: G9a inh)
CC(=O)Nc1ccn(C2OC(C(COC(C)=O)NC(=O)C(Cc3ccccc3)NC(=O)OC(C)(C)C)C(OC(C)=O)C2OC(C)=O)c(=O)n1 (stereo not drawn)	none (no result: PLK1 PBD inh, G9a inh, BAZ2B inh)
COc1ccc(C)cc1NC(=O)NCc1ccc2c(c1)CCN2C(=O)c1ccccc1	none (no result: PLK1 PBD inh)
